Out of some 69,000 compounds screened, about 8,600 (12%) showed an effect of 50% or more. This is one part of a sample in which strong results are shown more often than they occur.
System: Plasmodium berghei
Experiment: Screen against P. berghei liver stage (PbLuc), transformed with Luciferase, at 10uM
Format: functional, HepG2
Details: tested at 10 uM

| SMILES | INHIBITION |
| --- | --- |
| COc1ccc(C(=O)Nc2cnn(CCN3CCOCC3)c2)c(O)c1 | 29.5% |
| CCOCCC(=O)N1CCCC(c2ncc[nH]2)C1 (centres undefined) | 48.1% |
| CS(=O)(=O)N[C@H]1CCO[C@]2(CCN(C(=O)c3ccccn3)C2)C1 | 4.27% |
| Cc1ccoc1CNC(C)c1nnc2n1CCCC2 (centres undefined) | 34.1% |
| CC(Cn1cccn1)n1cnc2ccc(F)cc2c1=O (centres undefined) | 35% |
| CN(C)CCN1C(=O)C2(CCN(CC3CC3)CC2)c2ccccc21 | 27.6% |
| CC(=O)Nc1ccccc1Sc1nc(Br)nn1C | 5.58% |
| O=C(C1CCC1)N1CCc2onc(Cn3cccn3)c2C1 | 24.5% |
| CC(NC(=O)c1cccs1)C(=O)NS(=O)(=O)Cc1ccc(C#N)cc1 (centres undefined) | 53.3% |
| CCS(=O)(=O)N1C[C@H]2CN(Cc3cccc(F)c3)C(=O)[C@H]2C1 | 3.58% |
| CCc1ccc(C(=O)N2CCN(c3nc(C)cc(OC)n3)CC2)o1 | 19.2% |
| CN(C)[C@@H]1CCN(C(=O)c2ccccn2)[C@H]1Cc1cnn(C)c1 | 20.6% |
| O=C(CCC(F)(F)F)N1CCCC(c2ncc[nH]2)C1 (centres undefined) | -0.71% |
| N#Cc1ccc(CN2C(=O)c3ccccc3CS2(=O)=O)c(F)c1 | 15.2% |
| CCN1CCOC(CNCc2ccccc2OCC(=O)N(C)C)C1 (centres undefined) | 12.8% |
| CC(=O)N1CCCC(Cc2cnc(-n3ccnc3)cn2)C1 (centres undefined) | -33.4% |
| CCc1sc(C(=O)NC2CC2)cc1C | 38% |
| O=C(NCCc1ccccc1)C1CCN(C(=O)Cn2cncn2)C1 (centres undefined) | 3.48% |
| O=C(CCCc1ccc(Cl)cc1)N1CCC(c2nnc[nH]2)CC1 | 20.9% |
| CC(=O)N(Cc1ncc(C(C)C)o1)C1CCN(Cc2cc(C)on2)C1 (centres undefined) | 2.7% |
| CC1(C)CC(N(Cc2ccncc2)Cc2cccnc2)CC(C)(C)N1 | 50.1% |
| Cc1nc(CN2CCN(C(=O)c3ccnc(N(C)C)c3)CC2)cs1 | 43.2% |

| SMILES | INHIBITION |
| --- | --- |
| O=C(c1ccc2[nH]cnc2c1)N1CCC(Oc2ccccn2)CC1 | 35.2% |
| O=c1[nH]c2ccccc2c2c1CCO2 | 30.7% |
| CC(=O)N1CCC2(C1)c1ccccc1S(=O)(=O)N2Cc1ccccc1 (centres undefined) | 6.72% |
| Cn1cncc1C(=O)N1C[C@@H]2CCN(c3cnccn3)C[C@@H]2C1 | 56.6% |
| O=C1N(Cc2ccc(F)c(F)c2)CCCC12CCN(C1CCSCC1)C2 (centres undefined) | 80.8% |
| Cc1ccc(C(=O)N2CCCN(C)c3ccc(F)cc32)o1 | 16.5% |
| COCCNC(=O)C1(c2ccc(C)c(OC)c2)CCCC1 | 21.5% |
| Cc1cc(NC(=O)NCc2cccnc2OC2CCCC2)n(C)n1 | 50.3% |
| CC(NC(=O)N1CCCC1)c1ccc(S(N)(=O)=O)cc1 (centres undefined) | 33.7% |
| O=c1oc(-c2cccs2)nn1CC(O)c1ccc2c(c1)CCC2 (centres undefined) | 59.4% |
| CC(C)Cc1cc(C(=O)NC(C)C)[nH]n1 | 50.8% |
| O=C(O)c1cc(S(=O)(=O)Nc2cnn(C3CCOCC3)c2)ccc1F | 29.3% |
| CC(=O)N1CC(=O)N(c2cnn(C)c2)CC12CCN(Cc1ccco1)C2 (centres undefined) | 29.7% |
| Cc1cncc(C2CCCN2CCO)n1 (centres undefined) | 0.696% |
| CNC(=O)c1ccc2c(c1O)OC(C)(C)C2 | 30% |
| Cc1nc(-c2ccccc2)n(CC(=O)NC(C)(C)C)n1 | 16.8% |
| CCc1nc(C(=O)N2CCCC2)nn1-c1ccccc1Cl | 67.3% |
| Cc1ccc(C)c(S(=O)(=O)CCN2CCc3c(ncn3C)C2)c1 | 19.4% |
| CN(CCc1noc(C2CC2)n1)C(=O)C1(N2CCCC2)CCCC1 | 10.7% |
| CC(C)c1noc(C2CCN(S(=O)(=O)c3cccs3)CC2)n1 | 17.5% |
| c1cncc(-c2nnc([C@H]3CCN(CC4CCCCC4)C3)o2)c1 | 55.9% |
| CCCC(=O)N1CCCN(C(=O)c2oc(C)nc2C)CC1 | 80% |

| SMILES | INHIBITION |
| --- | --- |
| O=C(O)C1CCCN1c1nc(-c2ccc(Cl)cc2)cc(C(F)(F)F)n1 (centres undefined) | 26.7% |
| Fc1ccc(CN2CCc3ncnc(C4CC4)c3CC2)cc1 | 39.5% |
| CCCN(C(=O)CN1CCn2c(nnc2C2CC2)C1)C1=CCCCC1 | 18.7% |
| CCc1noc(CN(CC)Cc2cc3ccc(F)cc3[nH]c2=O)n1 | -52.7% |
| Cc1ccccc1Cc1nc(CSc2nnc(N)n2C2CC2)no1 | 67.8% |
| CS(=O)(=O)N1C[C@H]2CC[C@@H](C1)N(Cc1ccsc1)C2 | 10.2% |
| Cc1cc(C(=O)N2CCc3nnc(N)cc3C2)c(C)n1-c1cccnc1 | 11.8% |
| CC1(C)CN(C(CNC2=NCCN2)c2ccc(Cl)cc2)CCO1 (centres undefined) | 1.84% |
| c1ccc(C2CCCN(Cc3cc4n(n3)CCNC4)CC2)cc1 (centres undefined) | 18.4% |
| Cc1nc(N2CCC(CN3CCCC3)CC2)c2cnn(C)c2n1 | 57.2% |
| CC(O)CN1CCN(Cc2coc(-c3ccccc3)n2)CC1 (centres undefined) | 1.45% |
| Cc1noc(C)c1CN(C)C(=O)NC1CCOCC1 | 22.95% |
| CCc1nccn1-c1cccc(C2CCCN2)n1 (centres undefined) | 31.3% |
| Cc1ncsc1C(=O)N(C)Cc1ccccc1 | -15.75% |
| Cc1c[nH]nc1C1CCN(S(=O)(=O)N(C)C)C1 (centres undefined) | -9.32% |
| COCCN1CCCC(Cc2ccc(N3CCOCC3)nn2)C1 (centres undefined) | -0.902% |
| CCn1cnnc1C1CCN(C(=O)c2ccc3c(c2)nnn3C)CC1 | 11.9% |
| CCNC(=O)N1CCC(OC)c2ccccc2N(CC(=O)NC)C(=O)C1 (centres undefined) | 35.1% |
| COc1ccc(F)cc1S(=O)(=O)NCCn1cnc(C)cc1=O | 41.7% |
| CCNC(=O)c1ccc2c(c1)nc1n2CCN(Cc2ccco2)C1 | -9.48% |
| CCn1cnnc1C1CCN(C(=O)c2ccoc2C)CC1 | -5.07% |
| CCNCCc1nc2cc(F)ccc2[nH]1 | 72.3% |

| SMILES | INHIBITION |
| --- | --- |
| COCCCN1C(=O)CC[C@H]2CN(Cc3ccc4nonc4c3)CC[C@H]21 | 53.4% |
| CCCc1cc(CNC2CCN(c3cc(C)nc(N)n3)CC2)on1 | 71.1% |
| CC(C)OCCCNC(=O)CS(=O)(=O)Cc1ccc(C(C)C)cc1 | 7.67% |
| O=C(CCN1C(=O)CCC1=O)NCC1(c2c(F)cccc2F)CCCC1 | 25.6% |
| NCC(=O)N1CCC(c2cccc(Oc3ccccc3)n2)CC1 | 75.9% |
| CN(C)[C@@H]1CCN(C(=O)c2ccco2)[C@H]1Cc1cnn(C)c1 | 33.4% |
| O=C(NC1(c2nnn(CC3CC3)n2)CCCC1)c1ccccc1 | 42% |
| O=C(NC[C@]1(O)CCN(Cc2ccsc2)C[C@H]1O)c1c[nH]cn1 | -0.275% |
| Cc1cnn(CCNCC(=O)Nc2ccc(Cl)cn2)c1 | -106% |
| Cn1cc(Br)c(=O)c(NS(=O)(=O)c2ccc(Cl)cc2)c1 | -4.68% |
| CO[C@H]1CN(Cc2ccc(F)cc2)CC[C@@]12CCCO2 | 25.6% |
| CC(C)Oc1cccc(CN2CCC(c3n[nH]c4ncccc34)CC2)c1 | 66.5% |
| CCc1c(C(=O)N2CCN(C)[C@@H]3CS(=O)(=O)C[C@@H]32)[nH]c2ccccc12 | 60.1% |
| O=C(NC1CCCN(c2ncccn2)C1)c1ccoc1 (centres undefined) | -6.32% |
| CCCN1CCN(C(=O)c2cc[nH]n2)[C@H]2CS(=O)(=O)C[C@H]21 | 53.9% |
| O=C([C@H]1C[C@H]2OCC[C@H]2N(C(=O)c2ccncc2)C1)N1CCCC1 | -23.8% |
| Fc1cccc(-c2nc(CN3CCCC(Cn4cncn4)C3)co2)c1 (centres undefined) | 11.9% |
| CCc1c(C(=O)N2CCCN(C(C)=O)CC2)cnn1C(C)(C)C | 44.3% |
| Cn1cncc1CN1C[C@@H]2OCCN(c3ncccn3)[C@@H]2C1 | 63.7% |
| CCCOc1ncccc1CNc1nnc(C)c(C)c1C#N | 41.15% |
| Fc1ccc(OCc2noc(CN3CCc4cncnc4C3)n2)cc1 | 50.4% |
| CCn1cc2[nH]c(OC)c(CNC(=O)C3CCCN(C)C3)cc-2c1=O (centres undefined) | 34.4% |

| SMILES | INHIBITION |
| --- | --- |
| Cc1ccc(Cl)cc1N1CCC(CNC(=O)Cn2cccn2)C1 (centres undefined) | 10.083% |
| CCN(CC)C(CNC(=O)c1ccc(S(=O)(=O)NC)cc1)c1ccco1 (centres undefined) | 6.12% |
| COCCCN1CCC(N(Cc2noc(C)n2)C(C)=O)C1 (centres undefined) | 16.9% |
| CC(C)c1nn(C)c(N(C)C)c1CNCc1cscn1 | -11% |
| Cc1ccc(C)c(C(=O)NC2CCC(N3C(=O)CCC3=O)CC2)c1 (centres undefined) | -56.4% |
| CN(C)[C@@H]1CN(Cc2cccnc2)C[C@H]1c1cn(C)c2ccccc12 | 23.69% |
| Cn1ccnc1C(=O)N1CCOC(Cc2ccc(Cl)cc2)C1 (centres undefined) | 47.2% |
| Cn1nc(C(=O)NC2CCCC2)cc1NC(=O)C1CC1 | -22.8% |
| CCOCCN(C)C(=O)Nc1cccc2c1CCN(CC)C2 | 3.48% |
| Cc1nc(C(C)(C)C)sc1C(=O)NCCNc1ncccn1 | 10% |
| CC(C(=O)Nc1sccc1C(N)=O)N(C)CCOc1ccccc1 (centres undefined) | 94% |
| Cn1cccc1C(=O)N[C@H]1CN(Cc2ccoc2)[C@@H]2CCCO[C@H]12 | 34.9% |
| CC(=O)N1CCCC(c2ccc(N3CCOCC3)cn2)C1 (centres undefined) | -4.51% |
| CCCc1nc(N2Cc3cnn(Cc4ccc(F)cc4)c3C2)no1 | 26.1% |
| CC(C)c1nn(C)c(N(C)C)c1CNCc1cccnc1N(C)C | 14.815% |
| NC(=O)C1CN(C(=O)Nc2ccccc2-c2cccs2)CCO1 (centres undefined) | 57.2% |
| CCN1CCN(C(C)CNC(=O)Nc2nnc(C)s2)CC1 (centres undefined) | 34.6% |
| CC1(C)CNC(=O)CN(C(=O)CCc2ccccc2)C1 | 40.4% |
| c1ccn2c(SCC3CN=C(N4CCOCC4)S3)ncc2c1 (centres undefined) | 0.705% |
| CCOc1ccc(CN2CCN(C(=O)c3cc(C4CC4)[nH]n3)CC2)cc1 | 48.1% |
| CN(C)CCNC(=O)c1ccc(OC2CCN(CC3CC3)CC2)c(Cl)c1 | -73.6% |

From ChEMBL document CHEMBL4513216, “Probing the Open Global Health Chemical Diversity Library for Multistage-Active Starting Points for Next-Generation Antimalarials” (ACS Infect Dis, 2020)
